Structures are written as SMILES. Screen size: about 2,100 compounds; about 650 (31%) were called active. Inconclusive results (about 16%) are left out. Calls come from the whole dose curve; as a rule, active = well fitted inhibition curve with a large enough effect; inconclusive = small, poorly fitted or top-dose-only effect; inactive = flat fitted curve, though single readings scatter. The list shows a part of the results. Entries that show only a call come without a potency.
Potency is the fitted concentration of half-maximal effect.

The nature of this assay: qHTS for inhibitors of Vif-A3G interactions: Cherry picks. Note: nearly all actives have a fitted effect of over 80% in size. Conditions: HeLa A3G-eYFP + Vif (tagged APOBEC3G with the HIV-1 protein that degrades it), 24 h; Potency: eYFP fluorescence increase; series mostly up to 36.9 µM. In outline:
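HeLa cells stably expressing A3G-eYFP and Vif, cultured overnight then exposed to compounds at several concentrations for 24 hours at 37 C, 5% CO2; cellular yellow fluorescence (488 nm ex, 500-530 nm em) imaged on Acumen, MG132 positive control.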
(In qHTS, concentration-response curves come from the screen itself.)
For `Cc1sc2nc(CSCC(=O)Nc3ccccc3C#N)[nH]c(=O)c2c1C`, the Potency result was “inactive”.

Consider `CC1(C(=O)Nc2ccc3c(c2)OCO3)Cc2c(-c3ccccc3)ccnc2O1` (configuration not stated), for which the Potency result was “inactive”.

Turning to `CCN(CC)C(=O)c1ccc(/C=C/c2c[nH]c3ccccc23)[n+](C)c1`, the Potency was 18.4 µM (active).

As to `COc1ccc(S(=O)(=O)NN(C)c2nc(C(F)(F)F)nc3ccccc23)cc1`, the Potency entry was “inactive”.

In the case of `COc1ccc(OCCCC(=O)N2CCN(S(=O)(=O)c3cccc(F)c3)CC2)cc1`, the Potency result is “inactive”.

For the molecule `O=c1[nH]c2ccccc2n2c(C(F)(F)F)nnc12`, the Potency is 16.4 µM (active).

For `COc1ccccc1/C=N/NC(=S)Nc1cccnc1`, the Potency entry was “inactive”.

Regarding `O=C(NC(=S)N1CCc2ccccc21)c1ccco1`, the Potency entry was “inactive”.

Regarding `C=C(NC(=O)C(=C)NC(=O)c1csc(C2=NC3c4csc(n4)C4NC(=O)c5csc(n5)C(C(C)(O)C(C)O)NC(=O)C5CSC(=N5)/C(=C/C)NC(=O)C(C(C)O)NC(=O)c5csc(n5)C3(CC2)NC(=O)C(C)NC(=O)C(=C)NC(=O)C(=C)NC(=O)C(C(C)C)NC2C=Cc3c(C(C)O)cc(nc3C2O)C(=O)OC4C)n1)C(N)=O` (configuration not stated), the Potency is 4.44 µM (active).

Take `Cc1ccc(NC(=S)N=Nc2c(O)n(C)c3ccc(S(=O)(=O)N4CCOCC4)cc23)cc1`: the Potency result was “inactive”.

`Nc1nonc1-c1nc2ccccc2n1Cc1ccc(F)cc1`: the Potency result is “inactive”.

For `CC1=C(C(=O)Nc2cccc(F)c2)C(c2ccsc2)C2=C(CC(C)(C)CC2=O)N1` (configuration not stated), the Potency entry was “inactive”.

As for `C#CCSc1nc(-c2cccs2)ccc1C#N`, the Potency is 8.2 µM (active).

Consider `Brc1ccc2c(c1)[C@H]1OCC[C@H]1[C@@H](c1cccs1)N2`, for which the Potency entry was “inactive”.

Turning to `NN=C1c2ccccc2C(=O)C1C(=O)C(c1ccccc1)c1ccccc1` (configuration not stated), the Potency is 12.5 µM (active).

Take `CCc1ccc2nc(N(CCCN(C)C)C(=O)c3ccc(S(=O)(=O)N(C)C4CCCCC4)cc3)sc2c1`: the Potency result is “inactive”.

With `CCS(=O)(=O)N1N=C(c2ccc(C)cc2)CC1c1cc2ccc(OC)cc2nc1Cl` (configuration not stated), the Potency result was “inactive”.

For the molecule `COc1ccccc1C(=O)NC(=S)Nc1ccc(NC(=O)c2ccco2)cc1`, the Potency result was “inactive”.

On to `S=c1[nH]nc(-c2cccnc2)n1/N=C/C(Cl)=C\c1ccccc1`, for which the Potency result is “inactive”.

With `O=C(Nc1cc(Cl)cc2c1-c1ccc(Cl)cc1C2O)C(Cl)Cl` (configuration not stated), the Potency result was “inactive”.

Regarding `Cc1nc2c3ccccc3n(Cc3ccccc3F)c2s1`, the Potency entry was “inactive”.

Take `CSc1ccccc1NC(=O)COC(=O)/C=C/c1ccco1`: the Potency entry is “inactive”.

In the case of `O=C(O)c1cccc(-c2ccc(/C=N/Nc3ccc([N+](=O)[O-])cc3)o2)c1`, the Potency is 18.4 µM (active).

`O=C(C(=Cc1ccccc1)CN1CCCCC1)c1ccccc1`: the Potency result was “inactive”.

`CCOc1cc(-c2nnc(SCC(=O)NCc3ccccc3)nc2-c2ccc(OC)c(OCC)c2)ccc1OC`: the Potency entry was “inactive”.

On to `CCc1cccc2c(C(O)c3c[nH]c4ccccc34)c[nH]c12` (configuration not stated), for which the Potency was 20.6 µM (active).

`CCN(CC)c1ccc(/C=C2\C(=N)N3N=C(CC(=O)N4CCOCC4)SC3=NC2=O)cc1`: the Potency is 0.177 µM (active).

Regarding `O=C(NCCN1C(=O)S/C(=C\c2ccc(OC(F)F)cc2)C1=O)c1cnccn1`, the Potency entry is “inactive”.

As to `COC(=O)[C@@H]1Cc2c([nH]c3ccccc23)C(C)(C)N1C(=O)CCl`, the Potency entry is “inactive”.

For `c1ccc(-c2nccc(-c3ccc4c(c3)OCO4)n2)cc1`, the Potency entry was “inactive”.

With `Cn1cccc1/C=C1\CC(C(C)(C)C)C/C(=C\c2cccn2C)C1=O` (configuration not stated), the Potency was 7.31 µM (active).

On to `O=C(NC(=S)Nc1ccc(-c2ccccc2)cc1)c1ccccc1`, for which the Potency entry was “inactive”.

For `CCCN1C(=O)S/C(=C\c2ccc(N3CCOCC3)o2)C1=O`, the Potency was 4.44 µM (active).

As to `CCOC(=O)c1c(C)[nH]c(C(=O)N/N=C/c2cccc(OC)c2)c1C`, the Potency entry was “inactive”.

For the molecule `COc1ccc(N(C(=O)C(C)C)S(=O)(=O)c2cccs2)cc1`, the Potency entry is “inactive”.

Consider `COc1ccc(OC)c(Nc2ncnc3c2cnn3-c2cccc(Cl)c2)c1`, for which the Potency result is “inactive”.

In the case of `N#C/C(=C/c1cccs1)c1ccccn1`, the Potency was 14 µM (active).

`CCCOc1ccc2cc(C(=O)NCc3ccccc3)c(=O)oc2c1`: the Potency result was “inactive”.

Consider `CCOc1ccccc1OCC(=O)N/N=C(\C)Cc1ccc(OC)cc1`, for which the Potency entry was “inactive”.

On to `CCOC(=O)CCc1ccc(NC(=O)/C=C/c2ccc([N+](=O)[O-])o2)cc1`, for which the Potency is 23.1 µM (active).

With `CN(C)c1ccc(/C=C/c2ccnc3ccccc23)cc1O`, the Potency was 18.4 µM (active).

For `N#Cc1c(C(F)(F)F)cc(-c2ccco2)nc1SCc1ccccn1`, the Potency was 16.4 µM (active).

For `CCOC(=S)SCC(=O)N1CCc2cc(OC)ccc2C1C1C(=O)CCCC1=O` (configuration not stated), the Potency entry is “inactive”.

With `COc1ccc(C(=O)NC(=S)NCc2cccnc2)cc1Cl`, the Potency entry is “inactive”.

Regarding `COc1cc2c(cc1OC)C(C)N(C(=O)c1cc(C)on1)CC2` (configuration not stated), the Potency result is “inactive”.

For `CCn1c(O)c(/C=N/N=C/c2ccc(OC)cc2)c2cc(C3=NNC(=O)CC3)ccc21`, the Potency was 5.8 µM (active).

`Cc1ccnc(NC(=S)NC(=O)/C=C/c2ccco2)c1`: the Potency result was “inactive”.

On to `COc1ccc2c(C)cc(SCC(=O)N3CCOCC3)nc2c1`, for which the Potency was 18.4 µM (active).

Consider `Cc1nonc1NC(=O)CSc1nc2c(C)cccc2cc1C#N`, for which the Potency is 18.4 µM (active).

Take `CSc1nc(N)c(C#N)c(-c2ccccc2Cl)c1C#N`: the Potency entry was “inactive”.

Turning to `O=C(Nc1nnc(-c2ccc3c(c2)CCCC3)o1)c1c(F)cccc1F`, the Potency result is “inactive”.

Turning to `Cc1sc2nc(SCC(=O)N3CCOCC3)[nH]c(=O)c2c1-c1ccccc1`, the Potency result is “inactive”.

On to `C/C(=N\NC(=O)c1cc(-c2ccncc2)nc2ccccc12)c1ccc(N2CCOCC2)cc1`, for which the Potency entry was “inactive”.

Turning to `COc1ccccc1N1C(=O)C(Cl)=C(Nc2ccccc2O)C1=O`, the Potency was 16.4 µM (active).

Take `Cc1ccc(SC2=C(Sc3ccc(C)cc3)C(=O)c3ccccc3C2=O)cc1`: the Potency is 16.4 µM (active).

On to `Cc1[nH]c2ccccc2c1/C=N/NC(=O)c1cc(-c2ccncc2)nc2ccccc12`, for which the Potency result was “inactive”.

For the molecule `CCN(CC(=O)Nc1ccccc1-c1ccccc1)Cc1nc2ccccc2c(=O)[nH]1`, the Potency entry was “inactive”.

In the case of `COc1ccc(OC)c(C2C=C(c3ccc(C)c(C)c3)Nc3nnnn32)c1` (configuration not stated), the Potency result is “inactive”.

In the case of `CCOC(=O)c1ccc(NC(=S)Nc2cccc(C)n2)cc1`, the Potency entry is “inactive”.

Regarding `Cc1ccc2nsnc2c1NC(=O)c1ccc(-c2cc(Cl)ccc2Cl)o1`, the Potency is 15.8 µM (active).

In the case of `COc1ccc(C2C(C#N)=C(N)Oc3c2ccc2cccnc32)cc1OC` (configuration not stated), the Potency entry was “inactive”.

With `Cc1cc(C)c[n+](-c2nc3ccccc3nc2[N-]S(=O)(=O)c2ccc(Br)s2)c1`, the Potency is 18.4 µM (active).

Take `Nc1ccc2nc(-c3ccccc3)c(-c3ccccc3)nc2c1`: the Potency entry is “inactive”.

In the case of `O=C(/C=C/c1ccncc1)c1cc(Cl)ccc1O`, the Potency entry was “inactive”.

Turning to `O=C(NN(c1ccccc1)c1ccccc1)c1ccc([N+](=O)[O-])o1`, the Potency entry is “inactive”.

For `Cc1ccc(NC(=O)/C=C/c2ccc([N+](=O)[O-])s2)c(C)c1`, the Potency is 5.8 µM (active).

As for `Nc1c(C(=O)Nc2ccc(F)cc2)sc2nc(-c3cccs3)cc(C(F)(F)F)c12`, the Potency is 1.84 µM (active).

The values above are taken from PubChem BioAssay AID651812 (National Center for Advancing Translational Sciences (NCATS), 2012).
